Sampled rows, rich in hits. Any-hit rate of the full collection: about 3.4%.
PAFAH2 FP inh = PAFAH2 (human) inhibition | Q99487 | recombinant PAFAH2, FP-rhodamine activity probe, fluorescence polarization | inhibition, % at 3.39 µM | 0.99% of 340,000 active | AID 492956;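 active = inhibition above the mean over all tested compounds plus 3 SD, cut at about 30% in these data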;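 also: inhibitors block probe labeling of enzyme so polarization drops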
PP1 counter = blocks human PP1-alpha phosphatase, a PP5 counter-screen; P62136; 0.9% of 320,000 active; AID 2235; purified PP1alpha, OMFP fluorescence; inhibition, % at 6.7 µM;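 active = inhibition above the mean inhibition of all tested compounds plus 3 SD, computed separately for each screening campaign, cut at about 15% in these data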
PAFAH1B2 FP inh = blocks human PAF acetylhydrolase 1b catalytic subunit 2. inhibition, % at 3.39 µM. 1.2% of 340,000 active. recombinant PAFAH1B2, FP-rhodamine activity probe, fluorescence polarization. P68402;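 active = inhibition above the mean of all tested compounds plus 3 SD, cut at about 24% in these data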
Target sequence (P68402 whole entry, looked up): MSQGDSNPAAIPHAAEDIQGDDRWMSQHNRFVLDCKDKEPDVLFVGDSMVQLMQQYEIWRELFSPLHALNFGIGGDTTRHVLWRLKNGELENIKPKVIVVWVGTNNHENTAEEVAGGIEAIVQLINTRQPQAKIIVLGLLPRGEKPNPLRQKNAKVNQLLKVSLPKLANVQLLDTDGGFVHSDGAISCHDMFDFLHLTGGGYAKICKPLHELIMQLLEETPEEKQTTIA
PP5 inh = inhibitors of human protein phosphatase 5 (PP5). P53041. purified PP5c, OMFP substrate fluorescence. inhibition, % at 6.7 µM. 0.18% of 320,000 active. AID 1987;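 active = inhibition above the campaign's mean inhibition across all tested compounds plus 3 SD, cut at about 9.5% in these data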
PAFAH1B3 inh = inhibitors of human PAFAH1B3; 0.28% of 340,000 active; AID 492972; recombinant PAFAH1B3, FP-rhodamine probe, fluorescence polarization; inhibition, % at 3.39 µM;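 active = inhibition above the screen-wide average of all tested compounds plus 3 SD, cut at about 25% in these data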
pPAFAH FP inh = inhibitors of human plasma PAF acetylhydrolase (pPAFAH); recombinant pPAFAH, FP-rhodamine probe fluorescence polarization; inhibition, % at 3.39 µM; 1.5% of 330,000 active;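 active = inhibition above the mean inhibition across the screen plus 3 SD, cut at about 25% in these data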;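 also: inhibitors block binding of the rhodamine activity-based probe so polarization drops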
Target sequence (Q13093 whole entry, looked up): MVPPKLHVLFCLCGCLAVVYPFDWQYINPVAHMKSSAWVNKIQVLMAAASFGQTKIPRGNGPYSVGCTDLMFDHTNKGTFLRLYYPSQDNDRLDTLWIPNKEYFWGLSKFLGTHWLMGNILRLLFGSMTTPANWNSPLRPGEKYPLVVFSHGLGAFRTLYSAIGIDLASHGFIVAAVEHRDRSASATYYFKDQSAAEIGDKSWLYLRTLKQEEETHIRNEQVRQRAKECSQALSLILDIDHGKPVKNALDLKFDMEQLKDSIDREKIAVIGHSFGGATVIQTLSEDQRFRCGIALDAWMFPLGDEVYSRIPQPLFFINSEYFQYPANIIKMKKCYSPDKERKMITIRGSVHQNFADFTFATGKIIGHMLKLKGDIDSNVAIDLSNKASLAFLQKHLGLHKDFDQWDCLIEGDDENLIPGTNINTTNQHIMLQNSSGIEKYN
PAFAH2 confirm = confirmation of human PAFAH2 inhibitors; recombinant PAFAH2, FP-rhodamine activity probe, fluorescence polarization; shares compounds with PAFAH2 FP inh; 65% of 2,300 active; AID 493030; inhibition, % at 3.39 µM;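 active = mean inhibition over three repeats above a set limit taken from the earlier primary screen, cut at about 30% in these data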;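 also: inhibitor blocks binding of rhodamine activity probe so polarization falls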
Large screens that a line does not name were inactive (follow-up assays come after a bar, where shown).

COc1ccc(NC(=O)CSc2nnnn2-c2ccc(F)cc2)cc1	none
COc1ccc(C(=O)O/N=C(\C)c2ccccc2)cc1	PAFAH2 FP inh 62 | PAFAH2 confirm 45
COc1ccccc1N1CCN(C(=S)Nc2ccc3nc(N4CCOCC4)cc(C)c3c2)CC1	none
CCCCC[n+]1cccc2c3ccccc3ccc21	none
O=C(O)c1ccc(COc2ccccc2/C=C2\NC(=O)N(Cc3ccc(F)cc3)C2=O)cc1	none
O=C(OCc1nnc(-c2ccccc2)o1)c1ccc2c(c1)OCO2	PAFAH2 FP inh 58 | PAFAH2 confirm 60
CC(C(=O)Nc1cccnc1)N1C(=O)c2ccccc2C1=O (stereo not drawn)	none
O=C(COC(=O)c1cccs1)NC1CCCCC1	PAFAH2 FP inh 76 | PAFAH2 confirm 85
CC1CCCC(NC(=O)COC(=O)c2n[nH]c3ccccc23)C1C (stereo not drawn)	PAFAH2 FP inh 79 (no result: PP1 counter, PP5 inh) | PAFAH2 confirm 72
Cc1cc(C)c(NC(=O)COC(=O)Cn2nc(-c3ccccc3)oc2=O)c(C)c1	none (no result: PP1 counter, PP5 inh)
CC(=O)Nc1ccc(S(=O)(=O)NC(C)CCc2ccccc2)cc1 (stereo not drawn)	none
Cc1ccc(S(=O)(=O)N2CCOCC2)cc1NC(=O)COC(=O)c1cnc(Cl)c(Cl)c1	none (no result: PP1 counter, PP5 inh, pPAFAH FP inh)
O=C(c1ccco1)N1CCN(C(=O)C23CC4CC(CC(C4)C2)C3)CC1	none
CCOC(=O)c1c(C)oc2cc(Br)c(O)c(Br)c12	PAFAH2 FP inh 43 | PAFAH2 confirm 31
Cc1ccc(C(=O)OCc2nnc(-c3ccccc3)o2)s1	PAFAH2 FP inh 81 | PAFAH2 confirm 73
CCc1cc2c(=O)oc(-c3ccc(Br)cc3)nc2s1	PAFAH2 FP inh 78 (no result: PP1 counter, PP5 inh, pPAFAH FP inh) | PAFAH2 confirm 67
Cc1ccc(C(=O)CN(C(=O)c2ccc(Cl)c(Cl)c2)N2C(=O)C3CCCCC3C2=O)cc1 (stereo not drawn)	PAFAH2 FP inh 35 | PAFAH2 confirm 35
CCN(CC)CCn1c(=N)n(CC(=O)c2ccc(C)cc2)c2ccccc21	none
Cc1nn(C2CCS(=O)(=O)C2)c(Cl)c1/C=C/C(=O)OCC(=O)Nc1ccccc1OC(F)F (stereo not drawn)	PAFAH2 FP inh 50 | PAFAH2 confirm 43
O=C1N(c2ccc3c(c2)OCCO3)C(c2ccccc2)C1(F)F (stereo not drawn)	PAFAH2 FP inh 101 | PAFAH2 confirm inactive
C=CCn1c(C)cc(C(=O)COC(=O)/C=C/c2c(C)nn(C3CCS(=O)(=O)C3)c2Cl)c1C (stereo not drawn)	PAFAH2 FP inh 53 | PAFAH2 confirm 43
O=C(Cn1c(=O)n(Cc2ccco2)c(=O)c2c3c(sc21)CCCCC3)Nc1ccccc1	none
COc1cccc(/C=C/C(=O)OCC(=O)NCCc2ccccc2)c1	PAFAH2 FP inh 32 | PAFAH2 confirm inactive
N#CC1=C(N)Oc2cc(N)ccc2C1c1ccc(F)cc1 (stereo not drawn)	none
COc1ccccc1C1CC(=O)Oc2cc(C)cc(C)c21 (stereo not drawn)	none (no result: PP1 counter, PP5 inh)
COc1ccc2c3c([nH]c2c1)[C@H]1C[C@H]2[C@H](C[C@@H](O)[C@H](OC)[C@H]2C(=O)O)CN1CC3	none
COc1ccccc1N1C(=O)c2ccc(C(=O)Nc3ccccc3O)cc2C1=O	none
Cc1cc(C)c2oc(C(=O)Nc3ccc(S(=O)(=O)N4CCC(C)CC4)cc3)cc(=O)c2c1	none
C/C(=N\OC(=O)c1ccc(F)cc1)c1sc(-c2ccc(Cl)cc2)nc1C	none
CC(=O)c1ccc(NC(=O)COC(=O)/C=C/c2cccs2)cc1	PAFAH2 FP inh 57 (no result: PP1 counter, PP5 inh) | PAFAH2 confirm 46
O=C(COC(=O)c1n[nH]c2ccccc12)Nc1ccccc1F	PAFAH2 FP inh 44 (no result: PP1 counter, PP5 inh) | PAFAH2 confirm 43
O=S(=O)(Nc1ccc(-c2csc(-c3ccccc3)n2)cc1)c1ccc(F)cc1	none
O=C(COC(=O)c1ccc2ncsc2c1)Nc1cc(Cl)ccc1F	PAFAH2 FP inh 66 (no result: PP1 counter, PP5 inh, pPAFAH FP inh) | PAFAH2 confirm 60
CCOc1ccc(NC(=O)C/C(C)=N/NC(=O)Cc2ccc(Cl)cc2)cc1	none
CCOC(=O)C1=C(c2ccccc2)NC(SC)=C(C#N)C1c1ccco1 (stereo not drawn)	none
O=c1c2c(nc3c(-c4cccc5ccccc45)c[nH]n13)CCC2	PAFAH2 FP inh 68, PP1 counter 17 | PAFAH2 confirm 69
CC1CCCCC1NC(=O)/C(C#N)=C/c1ccc(OCC(N)=O)cc1 (stereo not drawn)	none
O=C(O/N=C1\CCS(=O)(=O)c2sccc21)c1c(F)cccc1F	none
Cc1ccc(OCCC(=O)OCC(=O)NCCc2ccccc2)cc1	none
CN(NS(=O)(=O)c1ccc(F)cc1)c1ncc(C(F)(F)F)cc1Cl	none (no result: PAFAH2 FP inh, PAFAH1B2 FP inh, PAFAH1B3 inh)
O=C(COC(=O)c1cccc(-n2cnnn2)c1)Nc1c(Cl)cccc1C(F)(F)F	PAFAH2 FP inh 42 | PAFAH2 confirm inactive
O=C(CCS(=O)(=O)c1ccc(F)cc1)N1CCN(c2ccccc2)CC1	PAFAH2 FP inh 32 | PAFAH2 confirm inactive
COc1ccc(CCNC(=O)COC(=O)c2ccc(C)s2)cc1	PAFAH2 FP inh 56 | PAFAH2 confirm 47
CN(N=C(c1ccccc1)c1ccccc1)c1ccccc1	none (no result: PP1 counter, PP5 inh, pPAFAH FP inh)
COc1ccc(NC(=O)COC(=O)c2ccc(-n3cnnn3)cc2)cc1Cl	PAFAH2 FP inh 35 | PAFAH2 confirm inactive
Cc1ccc(S(=O)(=O)N2CCOCC2)cc1NC(=O)COC(=O)c1ccc2c(c1)OCCO2	PAFAH2 FP inh 70 | PAFAH2 confirm 59
CC1(C)CC2(CCCN3C(=O)CSC32)CCS1 (stereo not drawn)	none
COc1ccc(CCNC(=O)COC(=O)c2cccs2)cc1	PAFAH2 FP inh 44 (no result: PP1 counter, PP5 inh, pPAFAH FP inh) | PAFAH2 confirm 34
Cn1cccc1-c1nc2ccccc2[nH]1	none
Cc1ccc(C(=O)O/N=C2\CCS(=O)(=O)c3sccc32)cc1	PAFAH2 FP inh 88 | PAFAH2 confirm 83
N#Cc1nc(-c2ccc(OCc3ccc(Cl)cc3)cc2)oc1N1CCOCC1	none
O=C1CCC(C(=O)OCc2nnc(-c3ccc(Cl)cc3)o2)=NN1	none
N/C(Cc1ccc([N+](=O)[O-])cc1)=N\OC(=O)c1ccccc1F	PAFAH2 FP inh 38 | PAFAH2 confirm inactive
O=c1oc(-c2cc3ccccc3o2)nc2sc3c(c12)CCCC3	PAFAH2 FP inh 69 | PAFAH2 confirm 68
CC1(NC(=O)NCCCCCCNC(=O)NC2(C)CCS(=O)(=O)C2)CCS(=O)(=O)C1 (stereo not drawn)	PAFAH2 FP inh 44 | PAFAH2 confirm 37
CN(Cc1ccccc1)S(=O)(=O)CCNC(=O)c1ccc2c(c1)OCO2	none
CC1=NOC(=O)/C1=C\c1ccc(-c2cccc(Cl)c2)o1	PAFAH2 FP inh 31 | PAFAH2 confirm inactive
O=C(c1ccc(COc2ccc(Cl)cc2Cl)o1)N1CCCC1	PAFAH2 FP inh 30 (no result: PP1 counter, PP5 inh, pPAFAH FP inh) | PAFAH2 confirm inactive
CCN(CC)S(=O)(=O)c1ccc(Cl)c(NC(=O)COC(=O)c2cccn2C)c1	PAFAH2 FP inh 31 | PAFAH2 confirm inactive

Assay outcomes from PubChem.
